Each structure is given as a SMILES string. Results filed as inconclusive are left out. A call without a number means that no potency is given here. The source made the active and inactive calls. Calls come from the whole dose curve; as a rule, active = well fitted cell-killing curve with a large enough effect in the repeat runs; inconclusive = weak or mixed curves, or effect the other way; inactive = flat fitted curve, though single readings scatter.
Potency is the fitted concentration of half-maximal effect.

This assay in a line: qHTS assay to identify small molecule antagonists of the estrogen receptor alpha (ER-alpha) signaling pathway using the BG1 cell line in the presence of 0.1 nM 17-beta-estradiol - cell viability counter screen (AID 1259241). Note: nearly all actives have a fitted effect of over 40% in size. To be noted: VM7Luc4E2 (BG1) viability, CellTiter-Fluor protease, 22 h, 0.1 nM estradiol agonist added; series mostly up to 92.4 µM. The text has this: National Center for Advancing Translational Sciences [NCATS]
NIH Chemical Genomics Center [NCGC]
U.S. Environmental Protection Agency [EPA]
National Institutes of Environmental Health Sciences [NIEHS]
National Toxicology Program [NTP]
U.S. Food and Drug Administration [FDA]
Estrogen receptor (ER), a member of the nuclear hormone receptor plays an important role in development, metabolic homeostasis and reproduction. Two subtypes of ER, ER-alpha and ER-beta, have similar expression patterns with some uniqueness in both types. Endocrine disrupting chemicals (EDCs) and their interactions with steroid hormone receptors like ER causes disruption of normal endocrine function. Therefore, it is important to understand the effect of environmental chemicals in ER signaling pathway. For identifying ER antagonists, VM7Luc4E2 cell line was used to screen against Tox21 compound libraries.
VM7Luc4E2 cell line (provided by Denison MS, University of California) endogenously express full-length ER-alpha and is stably transfected with a plasmid containing four estrogen responsive elements (ERE) upstream of a luciferase reporter gene. The current screening for identification of ER-alpha inhibitors against Tox21 compound libraries used lower concentration (0.1 nM) of 17beta-Estradiol as a stimulator. The cytotoxicity of the Tox21 compound libraries against VM7Luc4E2 cell line was tested by measuring live-cell protease activity using CellTiter-Fluor assay in the same wells.
Tox21 Assay Protocol Summary:
VM7Luc4E2 cells were cultured in phenol red free assay medium containing 10% charcoal stripped FBS for 5 days prior to the assay. The cells were dispensed at 4,000 cells/well in 4 uL of assay medium into white wall/solid-bottom 1536-well plates (Corning Life Sciences, Corning, NY) using a Multidrop Combi (ThermoFisher Scientific, Waltham, MA) dispenser. After the assay plates were incubated at 37C and 5% CO2 for 24 hr, 23 nL of compounds dissolved in DMSO, positive controls or DMSO only was transferred to the assay plates by a Pintool station (Kalypsys, San Diego, CA). The transfer of compounds was followed by the addition of 1 uL of 0.1 nM (final concentration) agonist (17beta-Estradiol)/assay medium using a Flying Reagent Dispenser (FRD, Aurora Discovery, San Diego, CA). The plates were incubated at 37C and 5% CO2 for 22 hr. For cytotoxicity assay, 1 uL of CellTiter-Fluor reagent (Promega Corporation, Madison, WI) was added to each well using the FRD and after 30 min incubation at 37C and 5% CO2, The fluorescence intensity was measured using ViewLux plate reader (PerkinElmer, Shelton, CT).
For orientation: Quantitative high-throughput screening tests each substance at several concentrations.
As for `OCCN1CCN(CC/C=C2/c3ccccc3Sc3ccc(C(F)(F)F)cc32)CC1`, the Potency entry is “inactive”. For the molecule `Cc1onc(-c2ccccc2Cl)c1C(=O)N[C@@H]1C(=O)N2[C@@H]1SC(C)(C)[C@@H]2C(=O)O`, the Potency result was “inactive”.

With `O=[N+]([O-])c1cc([N+](=O)[O-])c2ccc(S(=O)(=O)O)cc2c1O`, the Potency was 27.1 µM (active). Regarding `Nc1ccccc1O`, the Potency is 53.8 µM (active). The entry for `O=C(NO)C1(NS(=O)(=O)c2ccc(Oc3ccc(F)cc3)cc2)CCOCC1` is “inactive”. The entry for `CC(C)OC(=O)c1cc2c(OCC(O)CNC(C)(C)C)cccc2[nH]1` (stereo not given) is “inactive”. The entry for `CCCCN(CCCC)c1ccc(C(=O)c2ccccc2C(=O)O)c(O)c1` is “inactive”; for `Oc1cccc2cc3cccc(O)c3c(O)c12` it is “inactive”. Consider `CCCCCCOC(=O)c1ccc(O)cc1`, for which the Potency result is “inactive”. As to `CSc1cnc(C)cn1`, the Potency entry was “inactive”.

As for `COC(=O)C1=C(C)NC(C)=C(C(=O)OCC(C)C)C1c1ccccc1[N+](=O)[O-]` (stereo not given), the Potency entry is “inactive”. With `Cc1[nH]nc2c1N=C(c1ccccc1Cl)c1cc([N+](=O)[O-])ccc1N2`, the Potency was 27.3 µM (active). For `CCC(C)Nc1ccc(NC(C)CC)cc1` (stereo not given), the Potency was 9.88 µM (active).

In the case of `Cc1nc(-c2ccc3c(c2)CCN(CCC2CCC(NC(=O)/C=C/c4ccc(F)cc4)CC2)CC3)no1` (stereo not given), the Potency result was “inactive”. As for `CCCCCCCC[P+](CCCCCCCC)(CCCCCCCC)CCCCCCCC`, the Potency was 21.6 µM (active).

Consider `CCOC(=O)c1nc(C(Cl)(Cl)Cl)n(-c2ccc(Cl)cc2Cl)n1`, for which the Potency result is “inactive”. The entry for `Cc1cccc2c1cc1ccc3cccc4ccc2c1c34` is “inactive”; for `Cc1cc2c(cc1C(F)(F)F)N(C(=O)Nc1ccc(Oc3cccnc3C)nc1)CC2` it is “inactive”; for `CN1CCC(Nc2ncc3ncnc(Nc4ccc(F)c(Cl)c4)c3n2)CC1` it is “inactive”. The entry for `C[C@@H](NCCCc1cccc(C(F)(F)F)c1)c1cccc2ccccc12` is “inactive”; for `CC(C)(C)C1CCC(CC2=C(O)c3ccccc3C(=O)C2=O)CC1` (stereo not given) it is 29.8 µM (active). Regarding `CSc1ccc2c(c1)C(N1CCN(C)CC1)Cc1ccccc1S2` (stereo not given), the Potency entry is “inactive”. The entry for `Cc1ccc(-n2nc(C(C)(C)C)cc2NC(=O)Nc2ccc(OCCN3CCOCC3)c3ccccc23)cc1` is “inactive”; for `[Cl][Au]([Cl])[Cl]` it is 68.6 µM (active). Turning to `N/C(=N\N=C\c1ccc(Cl)cc1)N/N=C/c1ccc(Cl)cc1`, the Potency result is “inactive”.

In the case of `CC(C)(C)C(=O)OCOC(=O)[C@@H]1N2C(=O)[C@@H](NC(=O)[C@H](N)c3ccccc3)[C@H]2SC1(C)C`, the Potency result is “inactive”. Regarding `COC(=O)c1cc(Cl)ccc1OC`, the Potency entry is “inactive”. The entry for `c1ccc(CSCc2ccccc2)cc1` is “inactive”; for `O=C(Oc1ccccc1)c1ccccc1C(=O)Oc1ccccc1` it is “inactive”. The value for `O=CC=C(c1ccccc1)c1ccccc1` was “inactive”; that for `CCCCCCCCCCCCCCCC(=O)OC[C@H](O)[C@H]1OC(=O)C(O)=C1O` was “inactive”. The entry for `CC(=O)OCC(C)OC(C)=O` (stereo not given) is “inactive”; for `Oc1ccc(N=Nc2ccccc2)cc1` it is “inactive”; for `CNCc1cc(F)ccc1Oc1ccc(Cl)c(Cl)c1` it is “inactive”. Turning to `COc1cccc2c1C(=O)c1c(O)c3c(c(O)c1C2=O)C[C@@](O)(C(=O)CO)C[C@@H]3O[C@H]1C[C@H](N)[C@H](O[C@@H]2CCCCO2)[C@H](C)O1`, the Potency was 13.3 µM (active). The figure for `CCCCC(CC)CN=C(N)NC(N)=NCCCCCCN=C(N)NC(N)=NCC(CC)CCCC` (stereo not given) is 29.8 µM (active). The entry for `C1CCCC1` is “inactive”; for `Oc1ccc2c(c1)-c1ccccc1C2` it is “inactive”; for `Cc1cc(O)c2ccccc2c1O` it is 29.8 µM (active). Turning to `CCc1cc(SCc2sc(-c3ccc(C(F)(F)F)cc3)nc2CN2CCN(c3ccc(OC)cc3)CC2)ccc1OCC(=O)O`, the Potency entry is “inactive”.

The values above are taken from PubChem BioAssay (Tox21).
